According to PubChem BioAssay (NCATS):
Records with an inconclusive call do not appear. A call without a number means that no potency is given here. Calls of active or inactive are those of the source. Calls follow the shape of the dose curve; as a rule, active = well fitted curve in the direction sought with a large enough effect; inconclusive = small, poorly fitted or top-dose-only effect, or another doubt; inactive = no such curve, though single readings can be large; an effect the other way counts as inactive or inconclusive. Where a SMILES comes first, the peptide text is derived from it. [ ]: non-standard residue; d: D form. pGlu = O=C1CC[C@@H](C(=O)O)N1

Legend:
MCC-13 = assay: qHTS assay to identify novel small-molecules to repurpose for Merkel cell carcinoma treatment (AID 1296009); settings: MCC and control cell lines, CellTiter-Glo viability, 72 h; series mostly up to 46 µM; also: nearly all actives have a fitted effect of over 60% in size
Summary of the method: (§1)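 Cells were treated for 72 hr at 37 degree celsius with compounds in 8- or 11-point dose response. Viability was read by CellTiter-Glo luminescence, normalized to no-cell (cytotoxicity) and DMSO controls.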

MCC-26 = assay: as above; settings: MCC and control cell lines, CellTiter-Glo viability, 72 h; series mostly up to 46 µM
Summary of the method: as §1

MKL-1 = assay: as above; settings: MCC and control cell lines, CellTiter-Glo viability, 72 h; series mostly up to 46 µM
Summary of the method: as §1

UISO = assay: as above; settings: MCC and control cell lines, CellTiter-Glo viability, 72 h; series mostly up to 46 µM
Summary of the method: as §1

C33A = assay: Primary qHTS to identify gynecologic anti-cancer compounds using libraries of approved drugs and bioactive compounds (AID 1345084); settings: Gynecologic cancer cell panel viability, ATPlite luminescence, 48 h; series mostly up to 57.5 µM; also: nearly all actives have a fitted effect of over 55% in size
Summary of the method: (§2)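 In this quantitative HTS, cell killing is estimated from loss of ATP-dependent luciferase light. Cells see five compound concentrations over a 48 h exposure.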

CAOV3 = assay: as above; settings: Gynecologic cancer cell panel viability, ATPlite luminescence, 48 h; series mostly up to 57.5 µM
Summary of the method: as §2

CASKI = assay: as above; settings: Gynecologic cancer cell panel viability, ATPlite luminescence, 48 h; series mostly up to 57.5 µM
Summary of the method: as §2

Es-2 = assay: as above; settings: Gynecologic cancer cell panel viability, ATPlite luminescence, 48 h; series mostly up to 57.5 µM
Summary of the method: as §2

HeLa = assay: as above; settings: Gynecologic cancer cell panel viability, ATPlite luminescence, 48 h; series mostly up to 57.5 µM
Summary of the method: as §2

Hek293T = assay: as above; settings: Gynecologic cancer cell panel viability, ATPlite luminescence, 48 h, control line for the selectivity index; series mostly up to 57.5 µM
Summary of the method: as §2

JEG-3 = assay: as above; settings: Gynecologic cancer cell panel viability, ATPlite luminescence, 48 h; series mostly up to 57.5 µM
Summary of the method: as §2

OV90 = assay: as above; settings: Gynecologic cancer cell panel viability, ATPlite luminescence, 48 h; series mostly up to 57.5 µM
Summary of the method: as §2

PA-1 = assay: as above; settings: Gynecologic cancer cell panel viability, ATPlite luminescence, 48 h; series mostly up to 57.5 µM
Summary of the method: as §2

SKOV3 = assay: as above; settings: Gynecologic cancer cell panel viability, ATPlite luminescence, 48 h; series mostly up to 57.5 µM
Summary of the method: as §2

Tov-21-G = assay: as above; settings: Gynecologic cancer cell panel viability, ATPlite luminescence, 48 h; series mostly up to 57.5 µM
Summary of the method: as §2

MKL-2 = assay: qHTS assay to identify novel small-molecules to repurpose for Merkel cell carcinoma treatment (AID 1296009); settings: MCC and control cell lines, CellTiter-Glo viability, 72 h; series mostly up to 46 µM; also: nearly all actives have a fitted effect of over 60% in size
Summary of the method: as §1

WaGa = assay: as above; settings: MCC and control cell lines, CellTiter-Glo viability, 72 h; series mostly up to 46 µM
Summary of the method: as §1
Potency is read from the fitted curve at half-maximal effect.

SMILES | Potency (MCC-13) | Potency (MCC-26) | Potency (MKL-1) | Potency (UISO) | Potency (C33A) | Potency (CAOV3) | Potency (CASKI) | Potency (Es-2) | Potency (HeLa) | Potency (Hek293T) | Potency (JEG-3) | Potency (OV90) | Potency (PA-1) | Potency (SKOV3) | Potency (Tov-21-G) | Potency (MKL-2) | Potency (WaGa)
COC(=O)C1=C(C)NC(COC(N)=O)=C(C(=O)OC(C)C)C1c1cccc(Cl)c1Cl (stereo not given) | inactive | inactive | inactive | inactive | inactive | inactive | inactive | inactive | inactive | inactive | inactive | inactive | inactive | inactive | inactive | – | –
CC(=O)Nc1ccn(C2COC(COC(=O)c3ccccc3)O2)c(=O)n1 (stereo not given) | inactive | inactive | inactive | – | inactive | – | inactive | – | inactive | inactive | inactive | – | inactive | inactive | inactive | inactive | –
O=C(CCC1CCN(Cc2ccccc2)CC1)c1ccc2c(c1)NCCCC2 | inactive | inactive | inactive | inactive | inactive | – | inactive | inactive | inactive | inactive | inactive | – | – | – | inactive | – | inactive
C[C@H](CN1CCCC1)C(=O)c1ccc(C(F)(F)F)cc1 | inactive | inactive | inactive | inactive | – | inactive | inactive | inactive | inactive | inactive | inactive | inactive | inactive | inactive | inactive | – | inactive
CC(C)(C)C1CCC(CC2=C(O)c3ccccc3C(=O)C2=O)CC1 (stereo not given) | inactive | inactive | inactive | – | inactive | – | inactive | inactive | inactive | inactive | inactive | – | inactive | – | inactive | inactive | inactive
O=C(O)CNC(=O)CNC(=O)CNC(=O)CSC(=O)c1ccccc1 | inactive | inactive | inactive | inactive | – | – | inactive | inactive | inactive | inactive | inactive | inactive | inactive | – | inactive | inactive | inactive
CCCN(CCC)C(=O)C(CCC(=O)OCCCN1CCN(CCOC(=O)Cc2c(C)n(C(=O)c3ccc(Cl)cc3)c3ccc(OC)cc23)CC1)NC(=O)c1ccccc1 (stereo not given) | inactive | inactive | inactive | inactive | inactive | inactive | inactive | inactive | inactive | inactive | inactive | inactive | inactive | – | inactive | – | –
CC[N+](CC)(CC)CCOC(=O)C(C1CCCC1)C1CCCC1 | inactive | inactive | 11.9 µM (active) | – | inactive | inactive | – | inactive | inactive | inactive | inactive | – | – | inactive | inactive | 5.96 µM (active) | 9.44 µM (active)
Cc1cccc(N(C)C(=S)Oc2ccc3c(c2)C2CCC3C2)c1 (stereo not given) | inactive | inactive | inactive | – | inactive | inactive | inactive | – | inactive | inactive | inactive | 35.5 µM (active) | inactive | inactive | inactive | – | –
O=[N+]([O-])c1ccc(O)c2ncccc12 | 11.9 µM (active) | 13.3 µM (active) | 3.76 µM (active) | 7.5 µM (active) | 15.8 µM (active) | – | – | – | inactive | – | inactive | – | – | – | – | 2.66 µM (active) | 7.5 µM (active)
CC(=O)/C=C/C=C1/C2CCC(C2)C1(C)C (stereo not given) | inactive | inactive | inactive | inactive | inactive | inactive | inactive | inactive | inactive | inactive | inactive | inactive | – | inactive | inactive | – | –
Oc1cccc2[nH]ccc12 | inactive | inactive | inactive | 26.6 µM (active) | inactive | inactive | inactive | inactive | inactive | inactive | inactive | inactive | inactive | inactive | inactive | inactive | –
COC(=O)c1cc(Cl)ccc1NS(=O)(=O)C(F)(F)F | inactive | inactive | inactive | inactive | – | 25.1 µM (active) | inactive | – | – | inactive | inactive | inactive | inactive | inactive | – | inactive | inactive
COc1cc2nc(Cl)nc(N)c2cc1OC | inactive | inactive | inactive | – | inactive | – | inactive | inactive | inactive | inactive | inactive | inactive | inactive | inactive | inactive | inactive | –
CCCCC/C=C\C/C=C\CCCCCCCC(=O)NC(C)c1ccccc1 (stereo not given) | inactive | inactive | inactive | inactive | inactive | inactive | inactive | inactive | inactive | inactive | inactive | – | inactive | – | inactive | – | inactive
CN(C)CCOC(c1ccccc1)c1ccc(Br)cc1 (stereo not given) | inactive | inactive | inactive | inactive | inactive | inactive | inactive | inactive | inactive | inactive | inactive | 12.6 µM (active) | inactive | – | inactive | – | 23.7 µM (active)
c1ccc(C(O[C@H]2CCCN(CCc3ccc4c(c3)OCO4)C2)c2ccccc2)cc1 | inactive | inactive | inactive | inactive | inactive | – | inactive | inactive | inactive | inactive | inactive | inactive | inactive | inactive | inactive | inactive | –
CCCC(=O)O[C@]1(C(=O)CC)CC[C@H]2[C@@H]3CCC4=CC(=O)CC[C@]4(C)[C@H]3[C@@H](O)C[C@@]21C | inactive | inactive | inactive | inactive | inactive | inactive | inactive | inactive | inactive | inactive | inactive | inactive | inactive | inactive | inactive | inactive | –
CC(C)OC(=O)c1cc2c(OCC(O)CNC(C)(C)C)cccc2[nH]1 (stereo not given) | inactive | inactive | inactive | inactive | inactive | – | inactive | inactive | – | – | inactive | – | inactive | – | inactive | inactive | inactive
CCC[C@H](N[C@@H](C)C(=O)N1[C@H](C(=O)O)C[C@@H]2CCCC[C@@H]21)C(=O)OCC | inactive | inactive | inactive | inactive | inactive | inactive | inactive | inactive | inactive | inactive | inactive | inactive | inactive | inactive | inactive | inactive | –
O=C1Nc2ccccc2C1(c1ccc(O)cc1)c1ccc(O)cc1 | inactive | inactive | inactive | – | – | – | inactive | inactive | inactive | inactive | inactive | – | inactive | – | – | inactive | –
CC(C)(Oc1ccc(Cl)cc1)C(=O)OCCCOC(=O)C(C)(C)Oc1ccc(Cl)cc1 | inactive | inactive | inactive | inactive | inactive | inactive | inactive | inactive | inactive | inactive | inactive | inactive | inactive | inactive | inactive | – | inactive
CC(C)C[C@H](NC(=O)CNC(=O)[C@H](Cc1ccc(O)cc1)NC(=O)[C@H](CO)NC(=O)[C@H](Cc1c[nH]c2ccccc12)NC(=O)[C@H](Cc1cnc[nH]1)NC(=O)[C@@H]1CCC(=O)N1)C(=O)N[C@@H](CCCN=C(N)N)C(=O)N1CCC[C@H]1C(=O)NCC(N)=O (stereo in doubt) | inactive | inactive | inactive | – | – | – | – | – | – | – | – | – | – | – | – | inactive | inactive
CN1CCC(N(Cc2cccs2)c2ccccc2)CC1 | inactive | inactive | inactive | – | inactive | inactive | inactive | inactive | inactive | inactive | inactive | – | inactive | inactive | inactive | inactive | inactive
CN1CCC(Nc2ncc3ncnc(Nc4ccc(F)c(Cl)c4)c3n2)CC1 | inactive | inactive | – | inactive | – | – | inactive | inactive | inactive | – | – | – | – | – | inactive | 15 µM (active) | –
C/C(=C(/OCCOc1ccc(Cl)cc1)c1ccc(Cl)cc1Cl)n1ccnc1 | inactive | inactive | inactive | – | inactive | – | inactive | inactive | inactive | inactive | inactive | inactive | inactive | inactive | inactive | – | –
CCNC(=O)[C@@H]1CCCN1C(=O)[C@H](CCCN=C(N)N)NC(=O)[C@H](CC(C)C)NC(=O)CNC(=O)[C@H](Cc1ccc(O)cc1)NC(=O)[C@H](CO)NC(=O)[C@H](Cc1c[nH]c2ccccc12)NC(=O)[C@H](Cc1cnc[nH]1)NC(=O)[C@@H]1CCC(=O)N1 ([pGlu]HWSYGLRP-NHEt) | inactive | inactive | inactive | inactive | inactive | inactive | inactive | inactive | inactive | inactive | inactive | inactive | inactive | inactive | inactive | – | inactive
O=S(=O)(O)c1ccc2nc(-c3ccccc3)[nH]c2c1 | inactive | inactive | inactive | inactive | – | – | inactive | inactive | inactive | inactive | inactive | inactive | inactive | inactive | inactive | inactive | –
CCCC(=O)O[C@]1(C(=O)CCl)[C@@H](C)C[C@H]2[C@@H]3CCC4=CC(=O)C=C[C@]4(C)[C@@]3(F)C(=O)C[C@@]21C | inactive | inactive | – | – | inactive | – | inactive | inactive | inactive | – | inactive | inactive | inactive | – | inactive | – | –
O=c1[nH]sc2cc(Cl)ccc12 | 6.68 µM (active) | – | inactive | – | – | – | inactive | – | inactive | – | inactive | inactive | – | – | – | inactive | inactive
